MBD2 DNA inh: MBD2-methylated oligo binding inhibition. 370,000 compounds, 0.31% hits. TR-FRET, MBD2 binding to methylated oligonucleotide. AID 686964. inhibition, % at 4.4 µM; in the data active = inhibition above about 13%
LEDGF integ inh: blocks HIV-1 LEDGF/p75-dependent DNA integration. TR-FRET IN-LEDGF/p75 DNA integration, Eu/Cy5. inhibition, % at 3.7 µM. 370,000 compounds, 0.64% hits. AID 743269;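 active = inhibition above the screen-wide mean plus 3 SD, cut at about 13% in these data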;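 also: signal is the Cy5 over europium emission ratio at 671 and 618 nm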
ABHD5-PLIN5 inh: blocks binding of human ABHD5 to perilipin-5 | inhibition, % at 4 µM | 360,000 compounds, 0.78% hits | Q00G26+Q8WTS1 | Split G. princeps luciferase complementation, luminescence, 4 h;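 active = inhibition above the mean inhibition across every tested compound plus 3 SD, cut at about 22% in these data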
PRMT1 inh: inhibitors of human PRMT1; inhibition, % at 2.79 µM; Q99873; recombinant PRMT1, activity-based probe fluorescence polarization; AID 652257; 370,000 compounds, 1.3% hits;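 active = inhibition above about 21% made by adding two undisclosed values, limit read from the data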
UHRF1 MBD2 ctr: human UHRF1 methylated DNA binding inhibitors. AID 687016. UHRF1 binding to methylated oligo, TR-FRET. Q96T88. inhibition, % at 4.4 µM. 370,000 compounds, 0.75% hits; in the data active = inhibition above about 21%;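 also: UHRF1 SRA domain binding a hemimethylated CpG hairpin DNA probe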
rCAG RNA binder: molecules binding r(CAG) RNA repeats. inhibition, % at 3 µM. 370,000 compounds, 1.3% hits. r(CAG) RNA repeat, TO-PRO-1 dye displacement fluorescence;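 active = inhibition above the plate cutoff, the mean of all test compounds on that plate plus 3 SD, cut at about 35% in these data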;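 also: higher means more dye released from RNA so lower well fluorescence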
PRMT1 confirm: PRMT1 (human) inhibition, FP confirmation; shares compounds with PRMT1 inh; recombinant His-PRMT1, activity-based probe fluorescence polarization; inhibition, % at 2.79 µM; 3,300 compounds, 42% hits; AID 687036;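 active = mean inhibition across replicates above the hit cutoff derived for the earlier primary screen, cut at about 22% in these data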
Hits are given with their value; - = inactive; . = no result shown. Shown are actives, neighbours in structure and some others; about 4.1% of the full set was active somewhere.

SMILES | MBD2 DNA inh | LEDGF integ inh | ABHD5-PLIN5 inh | PRMT1 inh | UHRF1 MBD2 ctr | rCAG RNA binder | PRMT1 confirm
Cc1cc(C)c(NC(=O)/C=C\C(=O)O)c([N+](=O)[O-])c1 | - | - | - | 81 | - | - | 37
Cc1cc[n+](-c2[nH]c(=O)sc2/C=N/NC([S-])=Nc2ccccc2)cc1C | - | - | - | 56 | - | - | 26
O=C1Cc2ccccc2C(=O)N1Nc1ccccc1 | - | - | - | - | - | - | .
Cc1ccc(-c2ccc(C(=O)O)[nH]2)cc1 | - | - | - | - | - | - | .
COc1ccc(CN2C(=O)Cc3c2nc(N)c2c(N)nc(N4CCOCC4)c(C#N)c32)cc1 | - | - | - | 25 | - | - | -
CCOC(=O)C1=C(C)N=c2s/c(=C/c3ccc(OCC(=O)O)cc3)c(=O)n2C1c1ccc(SC)cc1 (centres undefined) | . | . | - | . | . | . | .
Cc1ccc(NC(=O)CSC2=NCCN2)cc1 | - | - | - | 32 | - | - | -
CNC(=O)C1C(=S)NC(N)=C(C#N)C1c1ccccc1 (centres undefined) | - | - | - | 61 | - | - | -
C[C@H]1COc2cc(N3CCCCC3)ccc2S(=O)(=O)N1 | - | - | . | - | - | - | .
C/C=C(/C)C(=O)Nc1cccc(C2=NOC3(C2)C[C@H](C(N)=O)N(C(=O)c2ccc(Cl)cc2)C3)c1 (some centres undefined) | - | - | - | - | - | - | .
CCC(C)NC(=O)CNc1nnnn1-c1ccccc1 (centres undefined) | - | - | . | - | - | - | .
CN(C)CC(=O)N[C@H]1C[C@@H]2O[C@@H](CO)CC[C@@H]2O[C@@H]1CCc1ccc(C2=CCCCC2)cc1 | - | - | . | - | - | - | .
N#C/C(=C\c1ccccc1[N+](=O)[O-])C(=O)NC1CCCCC1 | - | - | - | 31.7 | - | - | -
CN(C)c1ccc(C2NCCS2)cc1 (centres undefined) | - | - | - | 35 | - | - | 34
CCCOc1ccc(C(=O)N2CCC(Oc3cccnc3)CC2)cc1 | - | - | . | - | - | - | .
Cc1ccc(NC(=O)CSc2nccn(-c3ccc4c(c3)OCCO4)c2=O)cc1 | - | - | - | - | - | - | .
CCCCc1c(-c2ccccc2OC)ncn1Cc1cc(F)ccc1F | - | - | . | - | - | - | .
Cc1cccc(N(CC(=O)NC2CCCC2)C(=O)c2nsc(Cl)c2Cl)c1C | - | - | - | - | - | - | .
O=C(CSC1=NCCN1)Nc1cccc([N+](=O)[O-])c1 | - | - | - | 34 | - | - | -
COc1ccc(N2C(=O)CC(SCC(=O)O)C2=O)cc1 (centres undefined) | - | - | - | 25 | - | - | -
CCN1CCN(C(=S)c2ccc([N+](=O)[O-])cc2)CC1 | - | - | - | 34 | - | - | 35
CS(=O)(=O)N(Cc1ccccc1)c1ccc(C(=O)Nc2ccccc2Sc2ccccc2)cc1 | - | - | - | - | - | - | .
CC(C)N=C1SC(CC(=O)Nc2ccccc2)C(=O)N1C(C)C (centres undefined) | - | - | - | 61 | - | - | -
CC(=O)c1c(C)nc2ccccc2c1N | - | - | - | - | - | - | .
C=CCN1C(=O)/C(=c2\sc3nc(=O)c(Cc4ccccc4Cl)nn3c2=O)c2ccccc21 | - | - | - | 27 | - | - | -
SMILES | MBD2 DNA inh | LEDGF integ inh | ABHD5-PLIN5 inh | PRMT1 inh | UHRF1 MBD2 ctr | rCAG RNA binder | PRMT1 confirm
CN(C)CC1CCC/C(=C\c2ccc(OC(=O)c3ccc(Cl)cc3)cc2)C1=O (centres undefined) | - | - | - | - | - | - | .
CC(C)(C)c1cc(C(=S)N2CCN(CCO)CC2)cc(C(C)(C)C)c1O | - | - | - | 27 | - | - | -
CC(=O)Nc1c2c3c(cccc3n(C)c1=O)C(=O)c1ccccc1-2 | - | - | - | - | - | - | .
COc1ccc(N2C[C@@]3(O)CC[C@@H](O)[C@@H](OC)[C@@H]3[C@@]2(C)[C@H](O)CC=C(C)C)cc1 | - | - | . | - | - | - | .
C=CCn1c(CSc2ccccc2[N+](=O)[O-])n[nH]c1=S | - | - | - | 25 | - | - | -
O=C(NC(=S)Nc1ccccc1[N+](=O)[O-])c1ccccc1Cl | - | - | - | - | - | - | .
CC[C@H](CCC(=O)N(c1ccccc1)c1ccccc1)C1CC1 | - | - | . | - | - | - | .
CCCC(C)c1nnc(NC(=O)c2cc(C(=O)OC)cc([N+](=O)[O-])c2)s1 (centres undefined) | - | - | - | 29 | - | 50 | 54
CC[C@@H]1C=C(C(=O)O)[C@H](c2ccc3c(c2)OCO3)N1S(=O)(=O)c1ccc(C)cc1 | - | - | - | - | - | - | .
CCSc1nc2cc(S(=O)(=O)N3CCOCC3)ccc2o1 | - | - | - | - | - | - | .
Cc1ccc(O)c(C(=O)c2cc(C#N)c(=O)n(-c3nccs3)c2)c1 | - | - | - | 39 | - | - | 31
COC(=O)[C@]12C[C@H](CC(=O)NCc3cccc4ccccc34)C(=O)N(Cc3ccc(Cl)cc3Cl)C1=C[C@H](C(C)C)O[C@@H]2C1CC1 | - | - | . | - | - | - | .
CCc1c(O)nc(SCC(=O)Nc2ccccc2C)n(-c2ccc(C)cc2)c1=O | - | - | - | 30 | - | - | -
O=C1NN(c2cccc(Br)c2)C(=O)/C1=C/c1ccc(-c2cc([N+](=O)[O-])ccc2O)o1 | . | . | - | . | . | . | .
Cc1ccccc1NC(=O)CSC(N)=O | - | - | - | 75 | - | - | 90
COC(CNC(=O)[C@H](Cc1ccccc1)NCC(=O)NC1CCCCC1)OC | - | - | . | - | - | . | .
Cc1c(Cl)cccc1NC(=O)CSCc1cc(=O)[nH][nH]1 | - | - | - | 27.7 | - | - | -
CC(C)N(C(=O)C[n+]1ccc(/C=N/O)cc1)C(C)C | - | - | - | - | - | - | .
COC(=O)c1ccccc1NC(=O)NCC1CCN(Cc2ccc(OC)cc2)CC1 | - | - | . | - | - | - | .
Cc1ccccc1C(=O)N[C@H](C(=O)N1CCC[C@H]1C(=O)NCc1ccccc1)c1ccccc1 | - | - | . | - | - | - | .
O=C(CSc1nnc(-c2ccccn2)n1-c1ccccc1)Nc1cccc2ccccc12 | - | - | . | - | - | - | .
C=CCn1c(SCc2ccc(C(=O)O)cc2)nc2sc(C)c(C)c2c1=O | - | - | - | - | - | - | .
CCc1ccc2nc(N(CCN(C)C)C(=O)c3ccc4ncsc4c3)sc2c1 | - | - | - | 43 | - | - | -
CCOC(=O)N1CCN(C(=O)CNS(=O)(=O)c2cccs2)CC1 | - | - | - | - | - | - | .
Cc1[nH]n(-c2ccccc2)c(=S)c1C=Nc1cccc([N+](=O)[O-])c1 | - | - | - | 95.3 | - | - | 97.9
O=C(NCCc1c[nH]c2ccccc12)OCc1cn(-c2ccc(Cl)cc2)nn1 | - | - | . | - | - | - | .
COc1ccc(N2C(=O)CC(N(C)CCc3ccc(OC)c(OC)c3)C2=O)cc1 (centres undefined) | - | - | - | 48 | - | - | -
CCN(CC)c1ccc2nc3ccc(N)cc3[n+](-c3ccccc3)c2c1 | - | - | - | 26 | - | - | -
Cc1ccc(/C=C/C(=O)Nc2cccc(S(=O)(=O)N3CCOCC3)c2)o1 | - | - | - | 36 | - | - | -
CCN(CC(=O)NCc1cccs1)CC(=O)Nc1ccc(C(N)=O)cc1 | - | - | - | - | - | - | .

Screening results from PubChem.
